A selection: hits, their analogues and other compounds. The true share with any hit is near 12%.
PI5P4Ka inh: qHTS for Inhibitors of phosphatidylinositol 5-phosphate 4-kinase (PI5P4K). Phosphatidylinositol 5-phosphate 4-kinase type-2 alpha (Homo sapiens), P48426. PI5P4Kalpha enzyme, ADP-Glo luminescence, 60 min; active compounds read low. max response, %. 330,000 tested, 1.2% active; active = max response of -50% or lower; inconclusive = between -30% and -50%; inactive = -30% or higher; also: value at the top dose of about 77 µM
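qHTS, 1536-well: enzyme/substrate mix, compound by pin tool, 5 microM ATP final; RT 60 min; ADP-Glo reagents 1 (45 min) then 2 (30 min); luminescence.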
HP1b chromo inh: HTS for Inhibitors of HP1-beta Chromodomain Interactions with Methylated Histone Tails. AlphaScreen HP1-beta / biotin-H3K9me3 peptide binding. AID 540317, 2011. Potency, µM (highest dose often 114 µM), actives largely listed as inhibitors. Chromobox protein homolog 1 (Homo sapiens), P83916. 390,000 tested, 0.56% active; also: nearly all actives have a fitted effect of over 70% in size
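HP1-beta protein (50 nM final) preincubated 30 min at room temperature with biotinylated H3(1-18)K9me3 peptide (50 nM) in PBS pH 7.4, 0.01% Tween-20, then compound added for 30 min. AlphaScreen streptavidin donor/nickel chelate acceptor beads (10 ug/mL final), 30 min dark, luminescence read.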
BAZ2B inh: qHTS Assay for Inhibitors of BAZ2B; Bromodomain adjacent to zinc finger domain protein 2B (Homo sapiens), Q9UIF8; AlphaScreen BAZ2B-H3K14Ac peptide displacement; Potency, µM (top dose mostly 114 µM), actives largely listed as inhibitors; 360,000 tested, 4.4% active; also: nearly all actives have a fitted effect of over 60% in size
Target sequence (Q9UIF8 whole entry, looked up, the tested form may be a part): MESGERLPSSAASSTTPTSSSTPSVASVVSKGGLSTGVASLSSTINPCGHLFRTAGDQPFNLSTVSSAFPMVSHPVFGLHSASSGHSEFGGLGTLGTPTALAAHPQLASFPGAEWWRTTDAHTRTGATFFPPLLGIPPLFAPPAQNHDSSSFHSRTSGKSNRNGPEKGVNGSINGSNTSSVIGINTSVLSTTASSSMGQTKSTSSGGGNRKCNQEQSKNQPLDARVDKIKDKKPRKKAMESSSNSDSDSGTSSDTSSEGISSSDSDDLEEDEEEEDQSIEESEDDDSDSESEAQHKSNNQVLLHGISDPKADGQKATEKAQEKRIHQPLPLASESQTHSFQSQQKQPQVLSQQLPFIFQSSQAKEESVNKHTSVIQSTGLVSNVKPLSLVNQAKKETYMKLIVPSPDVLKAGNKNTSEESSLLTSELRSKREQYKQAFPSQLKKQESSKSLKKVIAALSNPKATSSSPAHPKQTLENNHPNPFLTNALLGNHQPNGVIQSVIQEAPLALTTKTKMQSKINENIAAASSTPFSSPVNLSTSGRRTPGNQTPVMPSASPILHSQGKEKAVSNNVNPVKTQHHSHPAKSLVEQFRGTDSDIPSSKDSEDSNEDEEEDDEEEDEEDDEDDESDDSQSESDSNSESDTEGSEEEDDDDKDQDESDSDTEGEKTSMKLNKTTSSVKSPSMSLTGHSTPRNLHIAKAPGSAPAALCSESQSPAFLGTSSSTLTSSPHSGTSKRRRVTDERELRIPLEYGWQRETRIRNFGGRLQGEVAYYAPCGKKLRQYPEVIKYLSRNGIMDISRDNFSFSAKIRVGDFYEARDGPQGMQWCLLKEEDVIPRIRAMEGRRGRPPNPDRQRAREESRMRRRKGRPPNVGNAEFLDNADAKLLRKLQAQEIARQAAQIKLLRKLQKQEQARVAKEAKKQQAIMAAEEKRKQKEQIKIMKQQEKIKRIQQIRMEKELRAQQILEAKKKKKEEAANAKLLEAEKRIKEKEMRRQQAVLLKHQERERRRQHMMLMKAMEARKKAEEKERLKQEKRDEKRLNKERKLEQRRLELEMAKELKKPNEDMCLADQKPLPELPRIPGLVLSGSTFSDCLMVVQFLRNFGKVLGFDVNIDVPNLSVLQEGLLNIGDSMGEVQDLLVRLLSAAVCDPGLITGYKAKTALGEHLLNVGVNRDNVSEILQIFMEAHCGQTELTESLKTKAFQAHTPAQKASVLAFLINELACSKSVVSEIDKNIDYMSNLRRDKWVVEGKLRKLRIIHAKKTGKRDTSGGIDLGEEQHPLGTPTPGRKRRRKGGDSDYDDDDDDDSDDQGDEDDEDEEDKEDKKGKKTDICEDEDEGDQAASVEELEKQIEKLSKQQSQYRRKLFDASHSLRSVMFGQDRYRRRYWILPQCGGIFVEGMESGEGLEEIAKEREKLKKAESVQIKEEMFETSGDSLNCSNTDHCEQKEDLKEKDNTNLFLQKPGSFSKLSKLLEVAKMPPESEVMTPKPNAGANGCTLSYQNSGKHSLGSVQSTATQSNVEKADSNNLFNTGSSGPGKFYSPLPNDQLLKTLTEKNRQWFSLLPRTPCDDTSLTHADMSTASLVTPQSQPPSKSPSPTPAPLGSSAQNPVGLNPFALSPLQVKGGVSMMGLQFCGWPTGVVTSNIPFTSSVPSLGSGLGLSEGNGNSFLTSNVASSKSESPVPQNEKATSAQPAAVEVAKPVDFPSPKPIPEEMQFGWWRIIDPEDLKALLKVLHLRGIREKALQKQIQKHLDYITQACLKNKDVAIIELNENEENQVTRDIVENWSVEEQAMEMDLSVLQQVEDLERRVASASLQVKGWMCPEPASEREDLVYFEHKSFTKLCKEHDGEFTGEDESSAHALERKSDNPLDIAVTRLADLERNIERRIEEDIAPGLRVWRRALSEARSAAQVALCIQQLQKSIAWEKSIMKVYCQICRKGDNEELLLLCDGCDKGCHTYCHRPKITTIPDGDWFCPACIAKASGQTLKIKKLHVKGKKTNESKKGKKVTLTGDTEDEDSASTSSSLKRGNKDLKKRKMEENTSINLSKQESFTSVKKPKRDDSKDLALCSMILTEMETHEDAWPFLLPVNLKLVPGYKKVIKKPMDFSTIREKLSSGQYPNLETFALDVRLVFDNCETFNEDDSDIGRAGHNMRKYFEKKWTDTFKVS
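Protein-peptide AlphaScreen: BAZ2B 50 nM, b-H3K14Ac 50 nM, 1x PBS pH 7.4 + 0.01% Tween-20. Preincubation 30 min RT; cpd 30 min RT (top 110 uM); beads 20 min RT, light-protected.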
JMJD2A Tudor inh: qHTS Assay for Inhibitors of JMJD2A-Tudor Domain; Lysine-specific demethylase 4A (Homo sapiens), O75164; 390,000 tested, 4.4% active; Potency, µM (top dose mostly 114 µM), hits mostly inhibitors; AID 504339, 2011; AlphaScreen JMJD2A-Tudor / H3K4me3 peptide binding; also: nearly all actives have a fitted effect of over 50% in size
G9a inh: qHTS Assay for Inhibitors of Histone Lysine Methyltransferase G9a. Histone-lysine N-methyltransferase EHMT2 (Homo sapiens), Q96KQ7. G9a H3K9 monomethylation, AlphaScreen, 2 h. Potency, µM (doses to about 102 µM), hits mostly inhibitors. 350,000 tested, 8.8% active. AID 504332, 2011; also: nearly all actives have a fitted effect of over 75% in size
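Readings reflect AlphaScreen signal from monomethyl-H3K9 antibody detection. HMT at 20 nM; substrate b-H3K9 500 nM; cofactor SAM 20 uM; 2 h RT reaction; compounds tested as titrations in qHTS with 15 min preincubation.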
PLK1 PBD inh: qHTS for Inhibitors of PLK1-PDB (polo-like kinase 1 - polo-box domain): Primary Screen | Serine/threonine-protein kinase PLK1 (Homo sapiens), P53350 | AID 720504, 2013 | 360,000 tested, 2.8% active | Plk1 PBD binding of FITC phosphopeptide, fluorescence polarization | Potency, µM, actives largely listed as inhibitors; also: series mostly up to about 57 µM; nearly all actives have a fitted effect of over 65% in size
Hits are given with their value; – = inactive; ? = inconclusive; · = no result shown; ! = not confirmed by another sample; [ ] = dose if it differs, or a comment. Unless noted, calls follow the shape of the dose curve; as a rule, active = well fitted curve in the direction sought with a large enough effect; inconclusive = small, poorly fitted or top-dose-only effect, or another doubt; inactive = no such curve, though single readings can be large; an effect the other way counts as inactive or inconclusive.

SMILES	PI5P4Ka inh	HP1b chromo inh	BAZ2B inh	JMJD2A Tudor inh	G9a inh	PLK1 PBD inh
CCOc1ccccc1N1CCN(Cc2cccc(OC)c2OC)CC1	–	?	?	1.78µM	?	–
CCC1CCCCN1CC(=O)c1ccc(OC(F)F)cc1 (stereo unspecified)	–	–	–	–	14µM	–
COc1ccc(CN2Cc3cnnn3-c3ccccc3C2C#N)cc1 (stereo unspecified)	–	–	·	–	·	–
O=c1[nH]c(=S)n(-c2ccc(F)cc2)c(O)c1/C=N/N1CCOCC1	–	–	?	–	44.7µM	–
CN1CCC(O)(c2ccc(Cl)cc2)C(C(=O)c2ccc(Cl)cc2)C1 (stereo unspecified)	–	–	–	–	10µM	4.7µM
NC(=NCCC[C@H](N)C(=O)O)N[N+](=O)[O-]	·	·	·	·	–	·
CC1O[C@@H](OC2CC(O)[C@@]3(CO)C4C(O)C[C@@]5(C)C(C6=CC(=O)OC6)CC[C@]5(O)C4CC[C@]3(O)C2)C(O)C(O)C1O (stereo partly specified)	·	·	·	·	–[2.33 µM]	·
Brc1cc2c(cc1CN1CCN(c3ccccc3)CC1)OCCO2	–	–	?	?	?	–
CCCN1CCc2cccc3c2C1Cc1ccc(O)c(O)c1-3 (stereo unspecified)	·	·	·	·	1µM	·
COc1ccc(-n2c(/C=C\c3ccccc3F)nc3ccccc3c2=O)c(OC)c1	·	–	–	–	–	·
Cc1c(N)cccc1N	–	–	–	–	–[0.501 µM]	–
O=c1[nH]c2ccccc2o1	–	–	–	31.6µM	–	–
CCOc1ccccc1CN1C2CCC1CC(c1ccc(C)cc1)C2 (stereo unspecified)	–	–	–	–	–	–
CNCCc1c[nH]c2ccc(O)cc12	–	?	·	22.4µM	10µM	–
Cn1cccc1/C=C1/C(=O)NC(=O)N(Cc2ccccc2)C1=O	-65.8	–	44.7µM	–	?	?
COc1ccc(C(C)=O)cc1CN1CC=C(c2ccccc2)CC1	–	79.4µM	50.1µM	44.7µM	12.6µM	–
COc1ccc(C(C)=O)cc1Cc1c(O)[nH]c(=S)[nH]c1=O	–	–	–	?	8.91µM	?
Nc1c2c(nc3sc4c(c13)CCCCC4)CCCC2	–	–	–	–	?	–
Fc1ccc(C(OCCN2CCCC2)c2ccc(Br)cc2)cc1 (stereo unspecified)	–	–	–	–	–	–
O=C(N/N=C/C1C(=O)NC(=S)N(c2ccccc2)C1=O)c1cc(Br)c(O)c(Br)c1 (stereo unspecified)	-95.6	–	–	10µM	44.7µM	3.36µM
O=S1(=O)N(CCN2CC=C(c3c[nH]c4cc(F)ccc34)CC2)c2cccc3c2N1CCC3	–	–	?	?	29.9µM!	–
N#C/C(=C\c1ccc(O)cc1)C(=O)O	–	–	·	–	·	–
CCOc1ccc(C(=O)OC2CC3CCC(C2)N3C)cc1 (stereo unspecified)	–	–	–	–	–	–
CC1CCCCN1C(=O)Cn1cc(C=C2C(=O)N(C)C(=O)N(C)C2=O)c2ccccc21 (stereo unspecified)	–	–	–	–	?	17µM
C[C@H](N)C(=O)N[C@@H](C)C(=O)N[C@@H](Cc1ccccc1)C(=O)CCl	·	·	·	·	16µM	·
SMILES	PI5P4Ka inh	HP1b chromo inh	BAZ2B inh	JMJD2A Tudor inh	G9a inh	PLK1 PBD inh
O=C(Nc1cccnc1)C1CCN(S(=O)(=O)c2cccs2)CC1	–	–	–	–	–	–
Cc1ncc(CNC(=O)N(CCCl)N=O)c(N)n1	–	–	–	–	17µM!	–
CC(C)c1ccc(-n2c(O)c(/C=N/NC(=O)c3ccccc3O)c(=O)[nH]c2=S)cc1	-65	–	50µM	79µM	·	?
NC[C@@H]1O[C@H](OC2[C@@H](CO)O[C@@H](OC3[C@H](O)[C@H](N)C[C@H](N)[C@H]3OC3O[C@H](CO)[C@@H](O)[C@H](O)[C@@H]3N)[C@H]2O)C(N)[C@H](O)[C@@H]1O (stereo partly specified)	·	·	·	·	–	·
NC[C@@H]1O[C@H](O[C@H]2[C@@H](O)[C@H](O[C@@H]3[C@@H](O)[C@H](N)C[C@H](N)[C@H]3O[C@H]3O[C@H](CO)[C@@H](O)[C@H](O)[C@H]3N)O[C@@H]2CO)[C@H](N)[C@@H](O)[C@@H]1O	·	·	–	·	–	·
CCCCn1c(O)c(C=NCCN2CCCCC2)c(=O)[nH]c1=O	–	–	–	–	79µM	–
NCCNCCNCCNCCN	·	·	·	·	–	·
COc1ccccc1N1CCN(Cc2ccc(SC)cc2)CC1	–	?	50.1µM	28.2µM	10µM	–
Brc1c(NC2=NCCN2)ccc2nccnc12	·	·	–	·	19µM!	·
Cc1cc(/C=C2/C(=O)NC(=O)N(C)C2=O)c(C)n1-c1ccccc1	–	–	–	–	?	–
COc1cc(N2CCOCC2)ccc1/C=C1\C(=O)NC(=O)N(C2CCCCC2)C1=O	–	–	–	–	?	?
CC(C)(C)c1cc(O)ccc1O	·	·	·	·	4.5µM	·
CC(=NCCCN1CCOCC1)c1c(O)n(Cc2ccccc2)c(=O)[nH]c1=O	–	–	–	–	–	–
CC/C(=N\NC(=O)c1ccccc1O)c1c(O)n(C2CCCCC2)c(=O)[nH]c1=O	-74	–	–	–	?	?
Nc1ccc(CCN2CCCC2)cc1	–	–	–	–	40µM	–
CC(=O)OC1C(O)C2=C3C4(C)C1C(C)(C)C(=O)CC4C3(O)C(OC(C)=O)C1(CC1C)C2=O (stereo unspecified)	–	·	·	·	·	?
c1ccc(CCCN2CCN(CCOC(c3ccccc3)c3ccccc3)CC2)cc1	–	–	·	56µM	10µM	?
CCCOc1ccc(C(C)=O)cc1Cc1c(O)[nH]c(=S)[nH]c1=O	–	–	–	–	·	29.9µM
COc1ccc(NC2CC(=O)N(C(C)C)C2=O)cc1 (stereo unspecified)	·	–	–	–	22.4µM	–
CCCC(C)C1(CC)C(=O)NC(=O)NC1=O (stereo unspecified)	·	·	·	·	–[2.33 µM]	·
O=c1[nH]c(=S)n(C2CC2)c(O)c1/C=N/Nc1cccc2ccccc12	?	–	?	?	1.4µM	–
CC/C(=N\NC(=O)c1ccccc1)c1c(O)n(Cc2ccccc2)c(=O)[nH]c1=O	-85	?	–	–	?	–
CCSc1nnc(NC(=O)c2cccn(Cc3ccc(Cl)cc3)c2=O)s1	·	–	–	–	–	·
COc1ccc(Cn2c(=O)oc3ccc(C)cc32)cc1OC	–	–	–	–	–[12.7 µM]	–
O=C(CSc1ccc(-c2ccco2)nn1)Nc1ccccc1	–	–	–	–	20µM	–
COc1ccc(NC(=O)c2ccco2)cc1NC(=O)COc1cccc(C)c1C	·	?	–	–	–	·
NCC1OC(O[C@H]2[C@H](O)[C@@H](OC3C(O)C(N)CC(N)C3OC3OC(CO)C(O)C(O)C3N)O[C@@H]2CO)C(N)C(O)C1O (stereo partly specified)	·	·	·	·	6µM	·
O=C(NC1(C(F)(F)F)Oc2ccccc2O1)N1CCC2(CC1)OCCO2	·	?	–	45µM	1.8µM	–
Cc1ccc(NC(=O)CCCn2c(=O)oc3ccccc32)c(O)c1	–	–	?	–	–	–
COc1ccccc1N1CCN(Cc2ccc(Cl)cc2Cl)CC1	·	?	?	22.4µM	22.4µM	–
